{"source": "PubChem BioAssay (Tox21)", "note": "Inconclusive results are not listed. Calls of active or inactive are those of the source. Unless noted, the call rests on the fitted dose curve; in most records, active means well fitted cell-killing curve with a large enough effect in the repeat runs; inconclusive means weak or mixed curves; inactive means no such curve, though single readings can be large or run the other way.", "data": [{"biological_target": "Peroxisome proliferator-activated receptor delta (Homo sapiens) (UniProt Q03181)", "sequence (Q03181 whole entry, looked up)": "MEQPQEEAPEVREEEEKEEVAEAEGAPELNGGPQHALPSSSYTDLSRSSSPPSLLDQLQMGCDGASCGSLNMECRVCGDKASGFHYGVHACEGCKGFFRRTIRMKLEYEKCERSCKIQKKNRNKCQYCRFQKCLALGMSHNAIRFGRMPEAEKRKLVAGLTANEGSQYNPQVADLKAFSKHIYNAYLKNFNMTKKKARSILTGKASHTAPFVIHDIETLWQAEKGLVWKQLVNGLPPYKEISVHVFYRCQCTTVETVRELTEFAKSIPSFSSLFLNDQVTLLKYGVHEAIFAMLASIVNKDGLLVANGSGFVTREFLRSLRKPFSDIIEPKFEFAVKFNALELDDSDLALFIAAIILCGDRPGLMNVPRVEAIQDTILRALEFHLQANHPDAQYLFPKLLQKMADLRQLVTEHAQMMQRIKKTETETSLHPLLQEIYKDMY", "assay": "qHTS assay to identify small molecule agonists of the peroxisome proliferator-activated receptor delta (PPARd) signaling pathway (AID 743212; calls by dose curve;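 further: HEK293H cells with PPARd UAS beta-lactamase reporter GeneBLAzer system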)", "conditions": "HEK293H PPARd-UAS-bla, beta-lactamase FRET ratio, 17 h; series mostly up to 62.6 µM", "in_short": "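A PPARd-bla HEK293H line with beta-lactamase under an Upstream Activator Sequence is treated with compounds at 37 C. Substrate loading for 2 h at room temperature precedes the fluorescence measurement.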", "values": [{"smiles": "Cc1cnc[nH]1", "outcome": "inactive"}, {"smiles": "OC(Cn1cncn1)(c1ccc(F)cc1)c1ccccc1F", "note": "(stereo unspecified)", "outcome": "inactive"}, {"smiles": "CC(=O)CC(c1ccc(Cl)cc1)c1c(O)c2ccccc2oc1=O", "note": "(stereo unspecified)", "outcome": "inactive"}, {"smiles": "ClCC(Cl)Cl", "outcome": "inactive"}, {"smiles": "Oc1c(Cl)cccc1Cl", "outcome": "inactive"}, {"smiles": "CCC1(c2ccccc2)C(=O)NC(=O)NC1=O", "outcome": "inactive"}, {"smiles": "Fc1cc(Br)ccc1CBr", "outcome": "inactive"}, {"smiles": "O=NN1CCCCC1", "outcome": "inactive"}, {"smiles": "CS(=O)(=O)c1cc(C(F)(F)F)ccc1C(=O)c1cnoc1C1CC1", "outcome": "inactive"}, {"smiles": "O=[N+]([O-])c1cccc2c([N+](=O)[O-])cccc12", "outcome": "inactive"}, {"smiles": "NC(=S)C(N)=S", "outcome": "inactive"}, {"smiles": "CCC(=O)C(CCN(C)C)(c1ccccc1)c1ccccc1", "outcome": "inactive"}, {"smiles": "C[C@@H]1CN(C2CCC(C#N)(c3ccc(F)cc3)CC2)CC[C@]1(C(=O)O)c1ccccc1", "note": "(stereo partly specified)", "outcome": "inactive"}, {"smiles": "O=[N+]([O-])c1cccc2cccnc12", "outcome": "inactive"}, {"smiles": "CCOP(=O)(N=C1SCCS1)OCC", "outcome": "inactive"}, {"smiles": "CN1CCC(O)(c2ccc(F)cc2)C(C(=O)c2ccc(F)cc2)C1", "note": "(stereo unspecified)", "outcome": "inactive"}, {"smiles": "C[N+](=O)[O-]", "outcome": "inactive"}, {"smiles": "O=C1OC(c2ccc(O)c(S(=O)(=O)O)c2)(c2ccc(O)c(S(=O)(=O)O)c2)c2c(Br)c(Br)c(Br)c(Br)c21", "outcome": "inactive"}, {"smiles": "O=[N+]([O-])c1cc(Cl)c(Cl)c(Cl)c1", "outcome": "inactive"}, {"smiles": "CN(C)CCc1ccc(O)cc1", "outcome": "inactive"}, {"smiles": "O=C(Oc1ccc(Br)cc1)N1CCN2CCC1CC2", "outcome": "inactive"}, {"smiles": "CC(C)[N+](=O)[O-]", "outcome": "inactive"}, {"smiles": "C=C(C)CN(CC)c1c([N+](=O)[O-])cc(C(F)(F)F)cc1[N+](=O)[O-]", "outcome": "inactive"}, {"smiles": "NC(=O)c1cc([N+](=O)[O-])cc([N+](=O)[O-])c1", "outcome": "inactive"}, {"smiles": "N#CC(Cl)(Cl)Cl", "outcome": "inactive"}, {"smiles": "CCCCc1c(C)nc(NCC)[nH]c1=O", "outcome": "inactive"}, {"smiles": "CCc1cc2c(s1)-n1c(C)nnc1CN=C2c1ccccc1Cl", "outcome": "inactive"}, {"smiles": "CCOP(=S)(OCC)SCSP(=S)(OCC)OCC", "outcome": "inactive"}, {"smiles": "C(CCOCC1CO1)COCC1CO1", "note": "(stereo unspecified)", "outcome": "inactive"}, {"smiles": "Nc1cc2c3c(c1)C(c1ccccc1)=N[C@@H](NC(=O)c1cccnc1)C(=O)N3CC2", "outcome": "inactive"}, {"smiles": "CCOc1nc(C(Cl)(Cl)Cl)ns1", "outcome": "inactive"}, {"smiles": "Cc1cc(C)c(C(=O)P(=O)(C(=O)c2c(C)cc(C)cc2C)c2ccccc2)c(C)c1", "outcome": "inactive"}, {"smiles": "C[C@H]1CCC[C@H](O)CCCCCc2cc(O)cc(O)c2C(=O)O1", "outcome": "inactive"}, {"smiles": "CCCSC(=O)N(CCC)CCC", "outcome": "inactive"}, {"smiles": "CCCCN(CCCCO)N=O", "outcome": "inactive"}, {"smiles": "N#CCNCC#N", "outcome": "inactive"}, {"smiles": "Cc1coc2c1CCC(C)C2", "note": "(stereo unspecified)", "outcome": "inactive"}, {"smiles": "CCOC(=O)NC(=S)Nc1ccccc1NC(=S)NC(=O)OCC", "outcome": "inactive"}]}, {"tested_on": "not listed separately", "assay": "qHTS assay to identify small molecule antagonists of the peroxisome proliferator-activated receptor delta (PPARd) signaling pathway - cell viability counter screen (AID 743213); further: nearly all actives have a fitted effect of over 50% in size", "conditions": "PPARd-bla HEK293H viability, CellTiter-Glo luminescence, 17 h; series mostly up to 62 µM", "in_short": "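Viability counter-screen, qHTS format: PPARd-bla HEK293H, L165041 300 nM final, 17 h compound exposure at 37 C, CellTiter-Glo luminescence after 30 min RT.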", "values": [{"smiles": "Cc1cnc[nH]1", "outcome": "inactive"}, {"smiles": "OC(Cn1cncn1)(c1ccc(F)cc1)c1ccccc1F", "note": "(stereo unspecified)", "outcome": "inactive"}, {"smiles": "CC(=O)CC(c1ccc(Cl)cc1)c1c(O)c2ccccc2oc1=O", "note": "(stereo unspecified)", "outcome": "inactive"}, {"smiles": "ClCC(Cl)Cl", "outcome": "inactive"}, {"smiles": "Oc1c(Cl)cccc1Cl", "outcome": "inactive"}, {"smiles": "CCC1(c2ccccc2)C(=O)NC(=O)NC1=O", "outcome": "inactive"}, {"smiles": "Fc1cc(Br)ccc1CBr", "outcome": "inactive"}, {"smiles": "O=NN1CCCCC1", "outcome": "inactive"}, {"smiles": "CS(=O)(=O)c1cc(C(F)(F)F)ccc1C(=O)c1cnoc1C1CC1", "outcome": "inactive"}, {"smiles": "O=[N+]([O-])c1cccc2c([N+](=O)[O-])cccc12", "outcome": "inactive"}, {"smiles": "NC(=S)C(N)=S", "outcome": "inactive"}, {"smiles": "CCC(=O)C(CCN(C)C)(c1ccccc1)c1ccccc1", "outcome": "inactive"}, {"smiles": "C[C@@H]1CN(C2CCC(C#N)(c3ccc(F)cc3)CC2)CC[C@]1(C(=O)O)c1ccccc1", "note": "(stereo partly specified)", "outcome": "inactive"}, {"smiles": "O=[N+]([O-])c1cccc2cccnc12", "outcome": "inactive"}, {"smiles": "CCOP(=O)(N=C1SCCS1)OCC", "outcome": "inactive"}, {"smiles": "CN1CCC(O)(c2ccc(F)cc2)C(C(=O)c2ccc(F)cc2)C1", "note": "(stereo unspecified)", "outcome": "inactive"}, {"smiles": "C[N+](=O)[O-]", "outcome": "inactive"}, {"smiles": "O=C1OC(c2ccc(O)c(S(=O)(=O)O)c2)(c2ccc(O)c(S(=O)(=O)O)c2)c2c(Br)c(Br)c(Br)c(Br)c21", "outcome": "inactive"}, {"smiles": "O=[N+]([O-])c1cc(Cl)c(Cl)c(Cl)c1", "outcome": "inactive"}, {"smiles": "CN(C)CCc1ccc(O)cc1", "outcome": "inactive"}, {"smiles": "O=C(Oc1ccc(Br)cc1)N1CCN2CCC1CC2", "outcome": "inactive"}, {"smiles": "CC(C)[N+](=O)[O-]", "outcome": "inactive"}, {"smiles": "C=C(C)CN(CC)c1c([N+](=O)[O-])cc(C(F)(F)F)cc1[N+](=O)[O-]", "outcome": "inactive"}, {"smiles": "NC(=O)c1cc([N+](=O)[O-])cc([N+](=O)[O-])c1", "outcome": "inactive"}, {"smiles": "N#CC(Cl)(Cl)Cl", "outcome": "inactive"}, {"smiles": "CCCCc1c(C)nc(NCC)[nH]c1=O", "outcome": "inactive"}, {"smiles": "CCc1cc2c(s1)-n1c(C)nnc1CN=C2c1ccccc1Cl", "outcome": "inactive"}, {"smiles": "CCOP(=S)(OCC)SCSP(=S)(OCC)OCC", "outcome": "inactive"}, {"smiles": "C(CCOCC1CO1)COCC1CO1", "note": "(stereo unspecified)", "outcome": "inactive"}, {"smiles": "Nc1cc2c3c(c1)C(c1ccccc1)=N[C@@H](NC(=O)c1cccnc1)C(=O)N3CC2", "outcome": "inactive"}, {"smiles": "CCOc1nc(C(Cl)(Cl)Cl)ns1", "outcome": "inactive"}, {"smiles": "Cc1cc(C)c(C(=O)P(=O)(C(=O)c2c(C)cc(C)cc2C)c2ccccc2)c(C)c1", "outcome": "inactive"}, {"smiles": "C[C@H]1CCC[C@H](O)CCCCCc2cc(O)cc(O)c2C(=O)O1", "outcome": "inactive"}, {"smiles": "CCCSC(=O)N(CCC)CCC", "outcome": "inactive"}, {"smiles": "CCCCN(CCCCO)N=O", "outcome": "inactive"}, {"smiles": "N#CCNCC#N", "outcome": "inactive"}, {"smiles": "Cc1coc2c1CCC(C)C2", "note": "(stereo unspecified)", "outcome": "inactive"}, {"smiles": "CCOC(=O)NC(=S)Nc1ccccc1NC(=S)NC(=O)OCC", "outcome": "inactive"}]}]}
